Measured values reported in the supplement of paper PMC12645437, “Orthogonal IMiD-Degron Pairs Induce Selective Protein Degradation in Cells” (ACS Chemical Biology, 2025).
Whole data set: some 8,300 sequences, median “log2 fold change of degron read counts, EGFP-low vs EGFP+ sorted cells (limma voom), compound-induced degradation” near -1.1, cut for the highest 2% near 3.2. The sample as a whole holds a higher share of the highest values than the screen did.

T1: CRBN, Q96SW2
T1 chain: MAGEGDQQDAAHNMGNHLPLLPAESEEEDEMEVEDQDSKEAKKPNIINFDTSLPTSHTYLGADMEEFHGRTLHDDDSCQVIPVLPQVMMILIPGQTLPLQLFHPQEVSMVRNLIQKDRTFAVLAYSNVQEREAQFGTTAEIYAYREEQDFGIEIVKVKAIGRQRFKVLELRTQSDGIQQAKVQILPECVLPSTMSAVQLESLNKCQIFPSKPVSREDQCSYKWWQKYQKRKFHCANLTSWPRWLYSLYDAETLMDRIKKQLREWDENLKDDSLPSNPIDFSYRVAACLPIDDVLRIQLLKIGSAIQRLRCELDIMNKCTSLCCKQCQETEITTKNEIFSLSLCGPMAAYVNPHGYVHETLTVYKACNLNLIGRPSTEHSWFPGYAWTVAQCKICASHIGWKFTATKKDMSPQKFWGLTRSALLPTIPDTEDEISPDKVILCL


Target: T1, CRBN, Q96SW2
Experiment: log2 fold change of degron read counts, EGFP-low vs EGFP+ sorted cells (limma voom), compound-induced degradation; higher = more compound-induced degradation of the degron-EGFP fusion; degrons are variants of IKZF1/3 zinc finger 2; compound dose not given here
Conditions: Jurkat, 18 h
[1] = compound: compound 19 (5-tert-butyl-thalidomide)
[2] = compound: compound 22 (5-morpholino-thalidomide)
[3] = compound: compound 33 (diphenyl IMiD analogue)
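Further: pooled lentiviral library of zinc finger degron-EGFP fusions in mCherry-positive Jurkat cells, FACS-sorted after compound exposure, with degron abundance counted by next-generation sequencing.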

Sequence	log2 fold change of degron read counts [1]	log2 fold change of degron read counts [2]	log2 fold change of degron read counts [3]	log2 fold change of degron read counts (compound: thalidomide)
FVCEICGHWFTQKGNLLRHIKL [46F_47V_49E_50I_52G_53H_54W_55F_67L_, Q9UKT9]	-4.05	-5.4	-3.27	-3.37
FCCNVCGAIFTQKGNLLRHIKL [46F_47C_49N_50V_52G_53A_54I_55F_67L_, Q9UKT9]	-0.872	-0.605	1.29	-0.21
FRCDVCGAKFTQKGNLLRHIKL [46F_47R_49D_50V_52G_53A_54K_55F_67L_, Q9UKT9]	-1.66	-1.94	-0.967	-0.732
FFCEICGHQFTQKGNLLRHIKL [46F_47F_49E_50I_52G_53H_54Q_55F_67L_, Q9UKT9]	-2.47	-1.41	-2.03	-3.11
FCCPVCGAYFTQKGNLLRHIKL [46F_47C_49P_50V_52G_53A_54Y_55F_67L_, Q9UKT9]	0.773	0.428	1.38	0.899
LCCEICGFSCTQKGNLLRHIKL [46L_47C_49E_50I_52G_53F_54S_55C_67L_, Q9UKT9]	2.55	2.37	1.93	2.56
LTCEICGFSCTQKGNLLRHIKL [46L_47T_49E_50I_52G_53F_54S_55C_67L_, Q9UKT9]	2.45	3.22	2.39	3.2
LFCEICGFSCTQKGNLLRHIKL [46L_47F_49E_50I_52G_53F_54S_55C_67L_, Q9UKT9]	3.66	3.51	2.53	2.79
LICEICGFSCTQKGNLLRHIKL [46L_47I_49E_50I_52G_53F_54S_55C_67L_, Q9UKT9]	1.33	3.02	2.39	3.24
LKCEICGFSCTQKGNLLRHIKL [46L_47K_49E_50I_52G_53F_54S_55C_67L_, Q9UKT9]	1.07	-1.26	-1.41	0.762
LYCEICGFSCTQKGNLLRHIKL [46L_47Y_49E_50I_52G_53F_54S_55C_67L_, Q9UKT9]	3.63	3.7	3.1	2.45
LMCEICGFSCTQKGNLLRHIKL [46L_47M_49E_50I_52G_53F_54S_55C_67L_, Q9UKT9]	1.25	2.14	2.59	2.36
FWCEICGHWFTQKGNLLRHIKL [46F_47W_49E_50I_52G_53H_54W_55F_67L_, Q9UKT9]	-1.25	-1.77	-1.42	-1.28
FVCEICGAWFTQKGNLLRHIKL [46F_47V_49E_50I_52G_53A_54W_55F_67L_, Q9UKT9]	-1.2	-0.828	0.741	0.583
FSCNICGASFTQKGNLLRHIKL [46F_47S_49N_50I_52G_53A_54S_55F_67L_, Q9UKT9]	1.66	1.77	1.15	0.544
FCCPQCGAMFTQKGNLLRHIKL [46F_47C_49P_50Q_52G_53A_54M_55F_67L_, Q9UKT9]	-1.18	-1.69	0.335	-0.935
LYCNQCGFVCTQKGNLLRHIKL [46L_47Y_49N_50Q_52G_53F_54V_55C_67L_, Q9UKT9]	-0.977	-0.96	-1.36	-1.76
FHCNQCGAVFTQKGNLLRHIKL [46F_47H_49N_50Q_52G_53A_54V_55F_67L_, Q9UKT9]	-1.89	-2.19	-1.71	-2
